Experimental data reported in article PMC7862700, “An all-to-all approach to the identification of sequence-specific readers for epigenetic DNA modifications on cytosine”.

Assays:
Test in all cases: DAPPL (digital affinity profiling via proximity ligation, sequencing); 10 mM Tris-HCl pH 7.5, 50 mM NaCl, 1 mM DTT, 4% glycerol, room temperature, 30 min; GST-TFs on glutathione beads, 16-mer random dsDNA library, 0.1% formaldehyde crosslink after washing; high values mean tight binding
ETV5 = ETV5 (Homo sapiens, UniProt P41161 1-510); conditions: protein: recombinant; tags: N-terminal GST; dsDNA, one strand shown
In short: (§1)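 Binding signal is each hexamer's read frequency for a factor divided by its frequency in the tag-only sample. The factors were GST-fused human transcription factors from yeast, captured on glutathione beads, DNA-barcoded and pooled with that sample. Pools were incubated with 200 nmole of a random double-stranded 16-mer DNA library in Tris/NaCl/DTT/glycerol buffer at room temperature for 30 min, then washed, crosslinked with 0.1% formaldehyde, proximity-ligated with BsaI/T4 ligase (1 h, 37 °C), PCR-amplified and sequenced on an Illumina NextSeq500.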

HSF1 = HSF1 (Homo sapiens, UniProt Q00613 1-529); conditions: protein: recombinant; tags: N-terminal GST; chain copies: 3; dsDNA, one strand shown
In short: as §1

SPIC = target: T1, SPIC (Homo sapiens, UniProt Q8N5J4 1-248); conditions: protein: recombinant; tags: N-terminal GST; dsDNA, one strand shown
T1 sequence: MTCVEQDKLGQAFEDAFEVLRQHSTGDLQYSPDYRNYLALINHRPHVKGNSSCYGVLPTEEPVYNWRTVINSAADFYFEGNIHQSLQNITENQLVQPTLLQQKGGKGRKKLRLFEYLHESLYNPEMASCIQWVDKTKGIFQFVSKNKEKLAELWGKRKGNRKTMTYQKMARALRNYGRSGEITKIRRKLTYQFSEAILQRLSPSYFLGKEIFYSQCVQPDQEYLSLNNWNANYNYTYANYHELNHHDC
In short: as §1

ELF4 = ELF4 (Homo sapiens, UniProt Q99607 1-663); conditions: protein: recombinant; tags: N-terminal GST; dsDNA, one strand shown
In short: as §1

ELK4 = target: T2, ELK4 (Homo sapiens, UniProt P28324-2 1-405); conditions: protein: recombinant; tags: N-terminal GST; dsDNA, one strand shown
T2 sequence: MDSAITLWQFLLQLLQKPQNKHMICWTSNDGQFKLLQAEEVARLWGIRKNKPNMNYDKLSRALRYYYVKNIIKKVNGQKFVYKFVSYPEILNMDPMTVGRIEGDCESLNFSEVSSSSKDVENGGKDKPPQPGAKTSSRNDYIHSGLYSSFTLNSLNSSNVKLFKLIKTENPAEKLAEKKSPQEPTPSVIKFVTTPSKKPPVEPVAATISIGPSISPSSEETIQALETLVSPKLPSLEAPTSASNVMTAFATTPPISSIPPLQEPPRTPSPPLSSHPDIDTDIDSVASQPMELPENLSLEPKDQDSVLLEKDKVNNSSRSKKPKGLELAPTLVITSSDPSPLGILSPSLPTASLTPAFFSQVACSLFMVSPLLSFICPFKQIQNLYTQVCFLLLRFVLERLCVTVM
In short: as §1

ETV2 = target: T3, ETV2 (Homo sapiens, UniProt O00321 1-342); conditions: protein: recombinant; tags: N-terminal GST; dsDNA, one strand shown
T3 sequence: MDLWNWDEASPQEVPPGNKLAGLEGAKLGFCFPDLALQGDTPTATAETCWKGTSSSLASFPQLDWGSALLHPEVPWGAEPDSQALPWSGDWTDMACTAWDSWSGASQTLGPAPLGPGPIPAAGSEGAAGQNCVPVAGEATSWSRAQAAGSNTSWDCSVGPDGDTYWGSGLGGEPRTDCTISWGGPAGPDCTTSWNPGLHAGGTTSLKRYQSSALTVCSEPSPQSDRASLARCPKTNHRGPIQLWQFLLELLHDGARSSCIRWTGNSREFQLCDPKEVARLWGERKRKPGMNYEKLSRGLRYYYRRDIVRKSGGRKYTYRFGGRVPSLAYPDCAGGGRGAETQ
In short: as §1

CRX = CRX (Homo sapiens, UniProt O43186 1-299); conditions: protein: recombinant; tags: N-terminal GST; dsDNA, one strand shown
In short: as §1

ETV1 = ETV1 (Homo sapiens, UniProt P50549 1-477); conditions: protein: recombinant; tags: N-terminal GST; dsDNA, one strand shown
In short: as §1

ERF = target: T4, ERF (Homo sapiens, UniProt P50548 1-548); conditions: protein: recombinant; tags: N-terminal GST; dsDNA, one strand shown
T4 sequence: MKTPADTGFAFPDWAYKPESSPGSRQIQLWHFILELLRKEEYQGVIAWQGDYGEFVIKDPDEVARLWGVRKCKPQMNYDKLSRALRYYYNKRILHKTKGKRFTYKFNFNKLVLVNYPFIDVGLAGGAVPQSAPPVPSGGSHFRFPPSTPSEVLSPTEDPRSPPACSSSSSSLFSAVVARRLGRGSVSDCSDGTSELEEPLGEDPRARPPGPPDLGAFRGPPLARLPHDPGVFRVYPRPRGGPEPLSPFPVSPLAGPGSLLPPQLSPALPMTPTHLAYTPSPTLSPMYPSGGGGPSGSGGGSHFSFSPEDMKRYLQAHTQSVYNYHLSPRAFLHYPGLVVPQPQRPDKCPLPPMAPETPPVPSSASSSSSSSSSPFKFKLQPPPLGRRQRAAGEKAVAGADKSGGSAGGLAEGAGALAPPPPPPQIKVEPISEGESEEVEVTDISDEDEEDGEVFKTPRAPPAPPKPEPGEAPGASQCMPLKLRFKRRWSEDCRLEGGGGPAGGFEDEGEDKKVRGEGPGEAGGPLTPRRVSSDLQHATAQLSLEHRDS
In short: as §1

ETS2 = target: T5, ETS2 (Homo sapiens, UniProt P15036 1-469); conditions: protein: recombinant; tags: N-terminal GST; dsDNA, one strand shown
T5 sequence: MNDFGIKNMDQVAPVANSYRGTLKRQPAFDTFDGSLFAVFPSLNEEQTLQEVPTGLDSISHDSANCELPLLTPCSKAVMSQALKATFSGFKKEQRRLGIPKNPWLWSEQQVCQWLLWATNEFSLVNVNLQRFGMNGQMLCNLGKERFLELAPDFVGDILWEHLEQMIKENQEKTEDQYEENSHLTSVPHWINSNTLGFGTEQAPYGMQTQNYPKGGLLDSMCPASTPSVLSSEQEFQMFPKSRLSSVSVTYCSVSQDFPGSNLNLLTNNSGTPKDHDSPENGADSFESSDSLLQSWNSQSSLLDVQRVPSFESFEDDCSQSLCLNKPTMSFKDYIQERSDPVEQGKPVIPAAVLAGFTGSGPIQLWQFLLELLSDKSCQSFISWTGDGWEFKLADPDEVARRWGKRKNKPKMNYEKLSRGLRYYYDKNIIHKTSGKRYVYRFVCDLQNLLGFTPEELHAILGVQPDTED
In short: as §1

ELF5 = target: T6, ELF5 (Homo sapiens, UniProt Q9UKW6-2 1-255); conditions: protein: recombinant; tags: N-terminal GST; dsDNA, one strand shown
T6 sequence: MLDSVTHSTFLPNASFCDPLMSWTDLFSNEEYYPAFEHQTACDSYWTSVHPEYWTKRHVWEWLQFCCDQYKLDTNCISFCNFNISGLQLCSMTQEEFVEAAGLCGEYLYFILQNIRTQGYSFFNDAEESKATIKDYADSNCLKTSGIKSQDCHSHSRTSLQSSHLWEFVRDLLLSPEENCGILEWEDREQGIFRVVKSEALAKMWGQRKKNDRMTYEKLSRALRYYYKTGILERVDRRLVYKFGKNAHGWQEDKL
In short: as §1

ETV3 = target: T7, ETV3 (Homo sapiens, UniProt P41162-2 1-143); conditions: protein: recombinant; tags: N-terminal GST; dsDNA, one strand shown
T7 sequence: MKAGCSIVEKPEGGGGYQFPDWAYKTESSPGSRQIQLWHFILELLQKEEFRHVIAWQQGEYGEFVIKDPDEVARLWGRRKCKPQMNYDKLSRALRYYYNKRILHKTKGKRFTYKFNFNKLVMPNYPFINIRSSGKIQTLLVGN
In short: as §1

ETV6 = ETV6 (Homo sapiens, UniProt P41212 1-452); conditions: protein: recombinant; tags: N-terminal GST; dsDNA, one strand shown
In short: as §1

FEV = target: T8, FEV (Homo sapiens, UniProt Q99581 1-238); conditions: protein: recombinant; tags: N-terminal GST; dsDNA, one strand shown
T8 sequence: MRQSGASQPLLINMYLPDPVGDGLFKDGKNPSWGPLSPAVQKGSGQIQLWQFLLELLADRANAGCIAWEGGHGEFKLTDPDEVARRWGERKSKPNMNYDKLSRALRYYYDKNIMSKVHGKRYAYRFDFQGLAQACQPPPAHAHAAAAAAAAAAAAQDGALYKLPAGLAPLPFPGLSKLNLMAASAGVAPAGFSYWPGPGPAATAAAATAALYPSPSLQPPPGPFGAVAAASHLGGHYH
In short: as §1

SPDEF = target: T9, SPDEF (Homo sapiens, UniProt O95238 1-335); conditions: protein: recombinant; tags: N-terminal GST; dsDNA, one strand shown
T9 sequence: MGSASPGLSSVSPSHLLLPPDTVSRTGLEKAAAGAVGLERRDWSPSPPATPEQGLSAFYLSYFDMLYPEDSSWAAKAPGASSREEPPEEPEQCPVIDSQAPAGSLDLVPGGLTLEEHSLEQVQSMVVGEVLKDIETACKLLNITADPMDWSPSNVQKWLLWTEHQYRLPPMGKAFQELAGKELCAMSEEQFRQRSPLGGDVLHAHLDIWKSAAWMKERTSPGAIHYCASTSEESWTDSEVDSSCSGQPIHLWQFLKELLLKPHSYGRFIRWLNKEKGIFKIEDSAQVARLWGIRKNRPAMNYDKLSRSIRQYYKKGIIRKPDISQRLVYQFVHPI
In short: as §1

ETV3L = target: T10, ETV3L (Homo sapiens, UniProt Q6ZN32 1-361); conditions: protein: recombinant; tags: N-terminal GST; dsDNA, one strand shown
T10 sequence: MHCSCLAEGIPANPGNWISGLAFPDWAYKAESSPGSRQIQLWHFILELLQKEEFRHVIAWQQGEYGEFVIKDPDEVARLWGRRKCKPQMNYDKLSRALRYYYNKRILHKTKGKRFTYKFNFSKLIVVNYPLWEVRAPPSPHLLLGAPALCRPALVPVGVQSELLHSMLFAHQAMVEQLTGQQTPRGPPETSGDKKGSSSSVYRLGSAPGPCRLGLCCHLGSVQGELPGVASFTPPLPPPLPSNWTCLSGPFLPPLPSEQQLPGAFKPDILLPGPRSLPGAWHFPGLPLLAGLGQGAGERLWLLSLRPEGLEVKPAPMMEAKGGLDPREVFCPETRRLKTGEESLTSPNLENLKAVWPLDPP
In short: as §1

ETV7 = target: T11, ETV7 (Homo sapiens, UniProt Q9Y603 1-341); conditions: protein: recombinant; tags: N-terminal GST; dsDNA, one strand shown
T11 sequence: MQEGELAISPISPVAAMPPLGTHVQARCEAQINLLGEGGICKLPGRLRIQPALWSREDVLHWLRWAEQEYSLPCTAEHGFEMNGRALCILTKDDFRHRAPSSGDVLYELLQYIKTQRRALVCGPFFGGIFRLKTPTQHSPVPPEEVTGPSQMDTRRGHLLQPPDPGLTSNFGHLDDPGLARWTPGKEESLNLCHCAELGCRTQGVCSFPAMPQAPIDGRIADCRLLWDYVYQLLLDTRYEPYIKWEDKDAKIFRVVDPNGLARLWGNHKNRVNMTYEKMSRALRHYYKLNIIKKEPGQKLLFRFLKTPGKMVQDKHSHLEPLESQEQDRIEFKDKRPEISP
In short: as §1

ETV1, sequence (P50549 whole entry): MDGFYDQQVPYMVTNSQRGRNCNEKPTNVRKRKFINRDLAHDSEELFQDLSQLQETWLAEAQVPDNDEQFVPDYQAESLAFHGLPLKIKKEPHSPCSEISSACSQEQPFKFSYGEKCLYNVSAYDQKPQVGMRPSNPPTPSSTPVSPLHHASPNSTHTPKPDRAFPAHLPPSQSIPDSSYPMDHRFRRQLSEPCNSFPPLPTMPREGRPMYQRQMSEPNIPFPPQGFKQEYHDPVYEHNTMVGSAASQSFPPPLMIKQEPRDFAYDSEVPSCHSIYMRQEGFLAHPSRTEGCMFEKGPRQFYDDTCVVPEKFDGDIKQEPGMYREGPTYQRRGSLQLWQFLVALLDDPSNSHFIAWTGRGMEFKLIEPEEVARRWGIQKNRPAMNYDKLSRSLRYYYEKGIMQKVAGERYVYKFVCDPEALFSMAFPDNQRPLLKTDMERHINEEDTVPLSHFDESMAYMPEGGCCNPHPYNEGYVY
ETV6, sequence (P41212 whole entry): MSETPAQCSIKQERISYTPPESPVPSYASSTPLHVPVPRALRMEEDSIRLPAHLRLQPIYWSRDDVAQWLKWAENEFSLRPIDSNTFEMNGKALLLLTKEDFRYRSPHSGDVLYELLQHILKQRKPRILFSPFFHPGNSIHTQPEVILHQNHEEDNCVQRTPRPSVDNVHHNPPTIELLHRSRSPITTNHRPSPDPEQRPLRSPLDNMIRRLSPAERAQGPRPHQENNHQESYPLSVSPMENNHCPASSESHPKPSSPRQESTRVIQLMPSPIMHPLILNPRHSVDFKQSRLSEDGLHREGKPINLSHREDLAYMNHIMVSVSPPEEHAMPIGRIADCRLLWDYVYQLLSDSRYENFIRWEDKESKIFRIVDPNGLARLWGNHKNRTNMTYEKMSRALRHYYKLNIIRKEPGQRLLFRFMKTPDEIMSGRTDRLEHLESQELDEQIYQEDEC
ETV5, sequence (P41161 whole entry, the tested form may be a part): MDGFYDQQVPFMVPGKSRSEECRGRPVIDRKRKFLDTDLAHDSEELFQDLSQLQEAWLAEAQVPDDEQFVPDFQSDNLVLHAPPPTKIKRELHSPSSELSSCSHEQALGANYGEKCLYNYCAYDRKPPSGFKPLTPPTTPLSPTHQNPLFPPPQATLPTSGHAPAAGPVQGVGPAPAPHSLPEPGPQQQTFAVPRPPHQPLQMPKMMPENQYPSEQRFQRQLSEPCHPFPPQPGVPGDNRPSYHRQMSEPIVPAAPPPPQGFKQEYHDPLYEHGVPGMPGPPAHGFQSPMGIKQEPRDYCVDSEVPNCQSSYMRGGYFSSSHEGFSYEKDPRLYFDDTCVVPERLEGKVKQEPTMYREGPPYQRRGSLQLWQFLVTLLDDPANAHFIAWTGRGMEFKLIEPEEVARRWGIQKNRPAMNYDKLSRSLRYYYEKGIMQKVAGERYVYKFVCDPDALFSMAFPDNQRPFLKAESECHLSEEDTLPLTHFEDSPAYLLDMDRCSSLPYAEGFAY
ELF4, sequence (Q99607 whole entry): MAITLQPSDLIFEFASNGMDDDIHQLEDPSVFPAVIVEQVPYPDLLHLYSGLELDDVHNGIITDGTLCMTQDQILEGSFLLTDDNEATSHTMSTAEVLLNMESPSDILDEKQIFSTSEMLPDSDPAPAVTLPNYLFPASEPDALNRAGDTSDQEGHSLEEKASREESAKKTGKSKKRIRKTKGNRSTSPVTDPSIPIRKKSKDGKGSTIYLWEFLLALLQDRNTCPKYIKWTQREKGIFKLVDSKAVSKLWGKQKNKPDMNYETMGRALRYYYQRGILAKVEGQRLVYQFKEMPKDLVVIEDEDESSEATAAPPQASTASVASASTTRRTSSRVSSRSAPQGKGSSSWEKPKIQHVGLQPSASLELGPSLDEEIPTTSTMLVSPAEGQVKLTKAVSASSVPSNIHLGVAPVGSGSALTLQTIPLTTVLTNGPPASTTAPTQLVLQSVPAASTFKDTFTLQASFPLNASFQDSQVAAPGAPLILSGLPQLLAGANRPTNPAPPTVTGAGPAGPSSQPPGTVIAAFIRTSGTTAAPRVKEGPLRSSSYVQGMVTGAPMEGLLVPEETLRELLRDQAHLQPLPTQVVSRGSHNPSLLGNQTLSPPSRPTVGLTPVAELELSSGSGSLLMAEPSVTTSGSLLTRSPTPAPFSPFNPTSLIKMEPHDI
CRX, sequence (O43186 whole entry): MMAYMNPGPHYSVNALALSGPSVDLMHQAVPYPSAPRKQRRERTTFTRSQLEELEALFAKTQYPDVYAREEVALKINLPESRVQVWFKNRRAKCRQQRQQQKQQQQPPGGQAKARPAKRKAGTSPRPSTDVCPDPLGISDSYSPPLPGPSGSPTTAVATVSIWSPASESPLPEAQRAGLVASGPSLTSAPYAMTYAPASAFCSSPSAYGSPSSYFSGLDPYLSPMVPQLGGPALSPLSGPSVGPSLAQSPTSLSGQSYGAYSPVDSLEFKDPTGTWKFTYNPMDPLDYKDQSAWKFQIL
HSF1, sequence (Q00613 whole entry): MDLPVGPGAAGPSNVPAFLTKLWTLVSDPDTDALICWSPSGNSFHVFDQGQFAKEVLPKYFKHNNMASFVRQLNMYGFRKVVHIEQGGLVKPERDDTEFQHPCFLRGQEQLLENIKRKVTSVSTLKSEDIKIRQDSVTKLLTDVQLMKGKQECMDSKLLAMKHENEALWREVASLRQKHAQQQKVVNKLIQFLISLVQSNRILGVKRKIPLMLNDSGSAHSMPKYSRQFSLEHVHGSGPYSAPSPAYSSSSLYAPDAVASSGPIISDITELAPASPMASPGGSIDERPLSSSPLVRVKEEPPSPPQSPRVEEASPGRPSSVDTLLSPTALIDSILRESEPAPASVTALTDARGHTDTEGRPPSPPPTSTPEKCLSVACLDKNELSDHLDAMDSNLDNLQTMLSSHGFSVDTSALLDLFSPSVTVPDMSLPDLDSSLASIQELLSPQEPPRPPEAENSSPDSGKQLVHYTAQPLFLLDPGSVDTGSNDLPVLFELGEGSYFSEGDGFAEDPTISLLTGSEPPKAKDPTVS

Sequence | binding signal (ETV5) | binding signal (HSF1) | binding signal (SPIC) | binding signal (ELF4) | binding signal (ELK4) | binding signal (ETV2) | binding signal (CRX) | binding signal (ETV1) | binding signal (ERF) | binding signal (ETS2) | binding signal (ELF5) | binding signal (ETV3) | binding signal (ETV6) | binding signal (FEV) | binding signal (SPDEF) | binding signal (ETV3L) | binding signal (ETV7)
CTGTAA | 1.05 fold enrichment (6-mer frequency, TF over GST control) | 1.09 fold enrichment (6-mer frequency, TF over GST control) | 1.24 fold enrichment (6-mer frequency, TF over GST control) | 1.06 fold enrichment (6-mer frequency, TF over GST control) | 1.09 fold enrichment (6-mer frequency, TF over GST control) | 1.21 fold enrichment (6-mer frequency, TF over GST control) | 1.25 fold enrichment (6-mer frequency, TF over GST control) | 1 fold enrichment (6-mer frequency, TF over GST control) | 1.2 fold enrichment (6-mer frequency, TF over GST control) | 1.09 fold enrichment (6-mer frequency, TF over GST control) | 1.03 fold enrichment (6-mer frequency, TF over GST control) | 1.12 fold enrichment (6-mer frequency, TF over GST control) | 1.03 fold enrichment (6-mer frequency, TF over GST control) | – | – | – | –
CAGAAT | 1.01 fold enrichment (6-mer frequency, TF over GST control) | 2.05 fold enrichment (6-mer frequency, TF over GST control) | 1.01 fold enrichment (6-mer frequency, TF over GST control) | 1.13 fold enrichment (6-mer frequency, TF over GST control) | 1.05 fold enrichment (6-mer frequency, TF over GST control) | 1.13 fold enrichment (6-mer frequency, TF over GST control) | 1.34 fold enrichment (6-mer frequency, TF over GST control) | 1.04 fold enrichment (6-mer frequency, TF over GST control) | 1 fold enrichment (6-mer frequency, TF over GST control) | – | 1.02 fold enrichment (6-mer frequency, TF over GST control) | – | 1.02 fold enrichment (6-mer frequency, TF over GST control) | 1.05 fold enrichment (6-mer frequency, TF over GST control) | 1.06 fold enrichment (6-mer frequency, TF over GST control) | – | –
GAAAAG | 1.02 fold enrichment (6-mer frequency, TF over GST control) | 1.22 fold enrichment (6-mer frequency, TF over GST control) | 1.1 fold enrichment (6-mer frequency, TF over GST control) | 1.05 fold enrichment (6-mer frequency, TF over GST control) | 1.01 fold enrichment (6-mer frequency, TF over GST control) | 1.11 fold enrichment (6-mer frequency, TF over GST control) | 1.01 fold enrichment (6-mer frequency, TF over GST control) | 1.15 fold enrichment (6-mer frequency, TF over GST control) | 1 fold enrichment (6-mer frequency, TF over GST control) | 1.05 fold enrichment (6-mer frequency, TF over GST control) | 1.12 fold enrichment (6-mer frequency, TF over GST control) | – | 1.18 fold enrichment (6-mer frequency, TF over GST control) | 1.04 fold enrichment (6-mer frequency, TF over GST control) | 1.01 fold enrichment (6-mer frequency, TF over GST control) | 1.09 fold enrichment (6-mer frequency, TF over GST control) | 1.13 fold enrichment (6-mer frequency, TF over GST control)
